This is a sample that favours compounds with a hit; in the whole collection about 0.85% have one here.
RECQ1 helicase: blocks DNA unwinding by human RECQ1 | 0.54% of 240,000 active | Potency, µM (doses to about 57.3 µM), without a hit: at the highest dose activity, negative = inhibition, most hits filed as inhibitors | RECQ1 DNA unwinding, red fluorescence kinetic read | P46063;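 also: plate controls were vehicle for no effect and no enzyme for full effect; nearly all actives have a fitted effect of over 30% in size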
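RECQ1T1 50 nM; forked duplex (20 bp + 30-nt ss tails) 200 nM, ATP 2 mM final; pH 8.0, 2 mM MgCl2, 2.5 ug/ml poly(dI-dC); 15 min compound preincubation; discontinuous kinetic read over 2 h at RT.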
TDP1 inh: inhibitors of human tyrosyl-DNA phosphodiesterase TDP1 | Q9NUW8 | recombinant TDP1, AlphaScreen DNA substrate cleavage | Potency, µM (highest dose often 130 µM), for inactives: at the top dose activity change, negative = inhibition, most hits filed as inhibitors | 0.28% of 350,000 active; also: nearly all actives have a fitted effect of over 40% in size
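Signal: AlphaScreen proximity between streptavidin donor and anti-FITC acceptor beads on intact substrate. Reaction: Tdp1 1 nM, substrate 15 nM final, 5 min RT after 15 min compound preincubation.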
GLS inhibitor: blocks human kidney-isoform glutaminase activity. AID 624170. Potency, µM (doses to about 45.5 µM), inactives show at the highest dose activity change, negative = inhibition, most hits filed as inhibitors. GLS enzymatic activity, qHTS titration. 0.21% of 410,000 active. O94925
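hKGA in 45 mM KH2PO4 pH 8.2, 0.02% Tween-20 with pin-transferred compounds; 1 mM L-glutamine (stock) plus glutamate oxidase/HRP/Amplex Red coupling added. Fluorescence read initially and after 30 min at RT.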
PGK inhibitor: blocks T. brucei phosphoglycerate kinase; P07378; PGK/GAPDH coupled, Kinase-Glo luminescence, 60 min; Potency, µM (titrated, usually from 57.5 µM), without a hit: at the top dose activity change, negative = inhibition, most hits filed as inhibitors; 0.043% of 380,000 active; also: nearly all actives have a fitted effect of over 60% in size
Target sequence (P07378 whole entry, looked up): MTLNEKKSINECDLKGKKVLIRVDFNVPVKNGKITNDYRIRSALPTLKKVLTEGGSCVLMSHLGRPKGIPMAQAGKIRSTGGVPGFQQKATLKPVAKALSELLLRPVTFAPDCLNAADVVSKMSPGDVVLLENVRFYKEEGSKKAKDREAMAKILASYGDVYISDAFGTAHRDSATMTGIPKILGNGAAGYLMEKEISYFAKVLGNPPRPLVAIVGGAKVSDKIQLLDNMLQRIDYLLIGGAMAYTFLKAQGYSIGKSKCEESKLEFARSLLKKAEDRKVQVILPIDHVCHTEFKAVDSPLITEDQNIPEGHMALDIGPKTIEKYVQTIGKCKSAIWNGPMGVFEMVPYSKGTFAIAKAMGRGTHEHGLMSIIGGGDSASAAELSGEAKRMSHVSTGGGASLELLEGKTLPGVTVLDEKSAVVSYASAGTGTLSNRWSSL
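Luminescent ATP detection (Kinase-Glo Plus) follows a 60-minute room-temperature incubation, with wells lacking PGK as controls. Buffer: 100 mM TEA (pH 7.6), 5 mM MgCl2, 0.01% Tween-20. Coupling enzyme GAPDH (100 nM final) supplies unstable 1,3-BPG in-well.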
BLM inh: Bloom syndrome helicase (human) inhibition; recombinant BLM DNA unwinding, fluorescence dequenching; AID 2528; 0.2% of 350,000 active; P54132; Potency, µM (series often up to 56.1 µM), for the others: at the top dose activity change, negative = inhibition, usual class: inhibitors;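 also: plate controls were vehicle for no effect and no enzyme for full effect; nearly all actives have a fitted effect of over 35% in size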
APE1 inh-1: APE1 (human) endonuclease inhibition; recombinant APE1, TAMRA/BHQ-2 abasic DNA cleavage fluorescence; Potency, µM (series often up to 65.8 µM), without a hit: at the highest dose activity change, negative = inhibition, most hits filed as inhibitors; AID 2517; 0.35% of 350,000 active; P27695;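 also: plate controls were vehicle for no effect and reference inhibitor for full effect; nearly all actives have a fitted effect of over 55% in size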
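APE1 at 0.75 nM preincubated 15 min at room temperature with compound. Reaction then started with 50 nM double-stranded THF-abasic substrate labelled with TAMRA/BHQ-2, and 525/598 nm fluorescence read kinetically. Activity taken as third-minus-first read difference, normalized to DMSO and NSC13755 controls.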
APE1 dye cs: DNA dye displacement counter-screen activity; DNA fluorescent dye displacement counterscreen, fluorescence; shares compounds with APE1 inh-1; Potency, µM (highest dose often 28.5 µM), for the others: at the top dose activity change, negative = inhibition, actives largely listed as inhibitors; 7% of 480 active;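 also: loss of thiazole orange fluorescence as the dye is displaced from duplex DNA; 0% = ThO with dsDNA and no compound and -100% = ThO without dsDNA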
EndoIV counter: counter-screen for APE1 inhibitors: inhibitors of E. coli endonuclease IV; E. coli Endo IV, fluorogenic AP-site DNA cleavage; shares compounds with APE1 inh-1; 4% of 560 active; Potency, µM (highest dose often 27.1 µM), without a hit: at the highest dose activity change, negative = inhibition, hits mostly inhibitors; AID 2565;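 also: plate controls were uninhibited enzyme wells for no effect and no enzyme buffer wells for full effect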
APE1 inh-2: confirmation of inhibitors of human APE1 endonuclease; 44% of 750 active; AID 2572; Potency, µM (highest dose often 57.1 µM), for the others: at the top dose activity change, negative = inhibition, most hits filed as inhibitors; purified APE1, fluorogenic abasic-site DNA cleavage; shares compounds with APE1 inh-1; also: nearly all actives have a fitted effect of over 30% in size
APE1 FP: displaces DNA from human APE1 in FP assay. shares compounds with APE1 inh-1. APE1 binding to TAMRA-labelled double-stranded DNA, fluorescence polarization displacement. Potency, µM (highest dose often 28.5 µM), for the others: top-dose activity, negative = inhibition, actives largely listed as inhibitors. 7% of 480 active. AID 2573
The depositor's hits bear a star; i = inactive; ? = inconclusive; / = no result given; [ ] = dose if it differs, or a comment. Calls follow the shape of the dose curve; as a rule, active = well fitted curve in the direction sought with a large enough effect; inconclusive = small, poorly fitted or top-dose-only effect, or another doubt; inactive = no such curve, though single readings can be large; an effect the other way counts as inactive or inconclusive. Unless noted, % is scaled to controls: 0 for no effect and ±100 for the full control effect; potency is read from the fitted curve at half-maximal effect.

SMILES	RECQ1 helicase	TDP1 inh	GLS inhibitor	PGK inhibitor	BLM inh	APE1 inh-1	APE1 dye cs	EndoIV counter	APE1 inh-2	APE1 FP
O=c1c2ccccc2c(-c2cccc(C(F)(F)F)c2)nn1-c1ccccc1	0%	-3%	-5%	-12%	-14%	-1%	/	/	/	/
O=c1c(-c2ccc(O)cc2)coc2cc(O[C@@H]3O[C@H](CO)[C@@H](O)[C@H](O)[C@H]3O)cc(O)c12	8%	6%	/	/	4%	-9%	/	/	/	/
Cc1cc[n+](-c2[nH]c(=O)sc2/C=N/N=C(\[O-])c2ccccc2)cc1	-3%	40µM*	10%	-6%	-1%	14%	/	/	40µM*	/
COc1ccc(-c2cnnc(N/N=C/c3ccc(O)c(O)c3)n2)cc1	16µM*	2%	-14%	-13%	-16%	20µM*	?	29%	-12%[24.4 µM]	15%
COc1ccccc1Cn1c(=S)[nH]c2cc(C(=O)NCC3CCCO3)ccc2c1=O (configuration not stated)	i	-1%	51%	-6%	-1%	-2%	/	/	/	/
N[C@H](C(=O)O)[C@@H]1CC(Cl)=NO1	/	/	/	/	/	4%	/	/	/	/
O=C(CSc1nnc(-c2cccc(S(=O)(=O)N3CCCC3)c2)n1-c1ccccc1)Nc1ccc(Cl)cc1	/	/	/	/	/	-3%	/	/	/	/
Cc1ccc(C2(O)C(=O)c3ccccc3C2=O)c(O)c1C	?	50µM*	0%	-1%	-3%	3%	/	/	?	/
CC1=CCC(C(=O)O)C(C(=O)Nc2ccc(-c3nc4ccc(C)cc4s3)cc2)C1 (configuration not stated)	-26%	25µM*	-6%	?	-7%	?	/	/	-28%	/
O=c1ccc2[n+]([O-])c3ccc(O)cc3oc-2c1	16µM*	8%	?	-21%	/	25µM*	14%	?	13µM*	0.018µM*
O=C1CCCC(O)=C1N=Nc1ccc2c(c1)OCO2	-1%	8%	16%	-2%	-1%	-1%	/	/	/	/
Cc1ccc(C(=O)Nc2nc3nc(-c4ccccc4)cc(=O)n3[nH]2)cc1	-5%	45µM*	-2%	-9%	1%	-1%	/	/	?	/
COc1ccc(C(=O)c2ccc(CC#N)s2)cc1	-1%	89µM*	0%	-22%	-5%	1%	/	/	-25%	/
O=C1CCCC(O)=C1N=Nc1ccc(C(=O)O)cc1	?	2.2µM*	11µM*	?	41%	8.9µM*	?	66%	10µM*	-10%
Nc1nc2c(nc(Br)n2[C@@H]2O[C@H]3COP(=O)(O)O[C@H]3[C@@H]2O)c(=O)[nH]1	-2%	-9%[56.1 µM]	/	/	-1%	2%	/	/	/	/
O=C(Nc1ccc(-c2ccc3nncn3n2)cc1)c1ccc(Br)o1	-25%	79µM*	-8%	-4%	-11%	-2%	/	/	-41%	/
O[C@@H](CNC[C@H](O)[C@H]1CCc2cc(F)ccc2O1)[C@@H]1CCc2cc(F)ccc2O1	/	/	-1%	/	/	/	/	/	/	/
O=C(Nc1nccs1)c1cn(-c2ccccc2)nc1-c1ccncc1	-12%	79µM*	?	2%	-15%	7%	/	/	-17%	/
O=C(C[C@@H]1C/C=C\C[C@H](NC(=O)OCC2c3ccccc3-c3ccccc32)C(=O)OC[C@@H]2CCCN2C1=O)N[C@@H](CO)Cc1ccccc1	/	-11%	14%	2%	/	-35%	/	/	/	/
O=C(NCCO)c1ccc2nc(-c3ccco3)c(-c3ccco3)nc2c1	-28%	/	135%	-14%	-27%	?	/	/	/	/
C=CCN(CC=C)S(=O)(=O)c1ccc(F)cc1	6%	-1%	6%	-5%	4%	4%	/	/	/	/
COc1cc(C2c3c([nH]c(=O)[nH]c3=O)Nc3ccc4ccccc4c32)ccc1O (configuration not stated)	-26%	-9%	0%	?	-15%	7%	/	/	/	/
Oc1ccc(CNc2cccc(C(F)(F)F)c2)c2cccnc12	/	/	/	/	/	11%	/	/	/	/
CN1C(=O)S/C(=C/c2cccn2-c2cccc(C(=O)O)c2)C1=O	1%	/	5%	-3%	-1%	?	?	1%	?	?
COc1cc(OC)c2c(-c3ccccc3)cc(=O)oc2c1C(CC(=O)N1CCN(c2ccccc2)CC1)c1ccc2c(c1)OCO2 (configuration not stated)	i	?	/	/	-11%	?	2%	0%	13µM*	-43%
COC(=O)CCCC1=CC2=C(c3ccccc3)C(=O)C(C)(OC(=O)C3CCCC3)C(=O)C2=CN1CCCOC(C)C (configuration not stated)	16%[11.5 µM]	12%[12.3 µM]	/	/	-12%[12.4 µM]	-3%[12.4 µM]	/	/	/	/
Cn1cnnc1SCC(=O)Nc1nc(-c2ccccc2)cs1	-4%	35µM*	3%	-7%	-22%	?	-8%	-1%	?	8%
COc1ccc(NS(=O)(=O)c2ccc(O)c(C(=O)OCC(=O)NC(C)C3CC4CCC3C4)c2)cc1 (configuration not stated)	-14%	/	10%	-3%	-12%	22µM*	?	-6%	?	?
COc1ccc2c(c1)c(=O)oc1cc3oc(C)c(C)c3cc12	-12%	/	/	/	-16%	?	38%	-2%	5.6µM*	-4%
Brc1ccc([C@H]2CN3CCSC3=N2)cc1	-3%	10%[56.1 µM]	-7%	-5%	/	-5%	/	-6%[57.1 µM]	-28%	/
